Assay results published in PubChem BioAssay AID624330 (Southern Research Specialized Biocontainment Screening …, 2012).
The campaign covered roughly 340,000 compounds. About 2,100 (0.62%) were called active.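 Rule for the calls: active = first-screen hits whose inhibition reached a set limit at any dose in the follow-up dose series; inconclusive = inhibition above the set first-screen limit but never retested; inactive = the rest.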 The list is a sample of the results. Entries with a potency or affinity are not part of this list.

target: Rac GTPase-activating protein 1 (Homo sapiens) (UniProt Q9H0H5); experiment: MgcRacGAP GTPase-activating activity inhibitors, confirmation, biochemical, ADP Hunter fluorescence, primary and confirmatory (AID 624330); conditions: MgcRacGAP-stimulated Rac1 GTP hydrolysis, at 30 µM, active compounds read high, GST-tagged Rac1 F28L mutant substrate;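 note: fluorescence reports GDP produced by GAP-driven GTP hydrolysis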
Sequence (Q9H0H5 whole entry, looked up): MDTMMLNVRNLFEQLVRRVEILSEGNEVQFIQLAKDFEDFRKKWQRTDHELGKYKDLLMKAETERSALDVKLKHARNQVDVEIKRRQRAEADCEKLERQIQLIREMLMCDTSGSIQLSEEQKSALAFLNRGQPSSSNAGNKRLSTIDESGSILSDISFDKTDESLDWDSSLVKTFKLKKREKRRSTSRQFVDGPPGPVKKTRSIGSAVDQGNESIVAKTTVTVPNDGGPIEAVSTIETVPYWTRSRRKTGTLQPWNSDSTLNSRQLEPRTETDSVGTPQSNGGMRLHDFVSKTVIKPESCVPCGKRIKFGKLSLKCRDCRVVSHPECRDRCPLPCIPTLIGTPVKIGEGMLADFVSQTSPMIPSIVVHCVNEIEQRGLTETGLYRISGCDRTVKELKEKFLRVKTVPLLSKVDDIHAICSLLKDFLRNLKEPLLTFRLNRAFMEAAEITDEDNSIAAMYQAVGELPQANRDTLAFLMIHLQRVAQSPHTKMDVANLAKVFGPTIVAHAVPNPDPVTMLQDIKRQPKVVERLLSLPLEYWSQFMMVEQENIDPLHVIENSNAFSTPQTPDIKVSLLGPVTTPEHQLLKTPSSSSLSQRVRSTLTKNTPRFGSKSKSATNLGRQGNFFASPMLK

inhibition, inactive:
O=C1c2ccccc2C(=O)N1Cc1ccco1 8.18%
CN(C)c1ccc(C=C2SC(=S)N(Cc3ccco3)C2=O)cc1 9.1%
CCN(CC)c1ccc(C=C2C(=O)OC3(CCCCC3)OC2=O)cc1 4.11%
O=C1c2cccc3cccc(c23)C(=O)N1Cc1ccco1 6.44%
CCN(CC)c1ccc(C=C2C(=O)OC3(CCCC3)OC2=O)cc1 14.2%
COC(=O)C1=C(C)N(Cc2ccco2)C(=O)/C1=C\c1ccc(N(C)C)cc1 1.57%
COCCNC(=S)N/N=C/c1c2ccccc2cc2ccccc12 6.58%
COc1ccccc1CC(=O)Nc1ccc2c(C)cc(=O)oc2c1 4.86%
COC(=O)C(CC(C)C)NC(=O)c1cccs1 (stereo not given) 0.95%
COc1ccc(N=C2S/C(=C\c3cccs3)C(=O)N2CC(C)C)cc1 12.5%
CC(C(=O)NCC(=O)Nc1ccc(F)c(F)c1F)N1CCN(Cc2ccc(C#N)cc2)CC1 (stereo not given) -0.12%
O=C(CN1CCN(Cc2cccc(C(F)(F)F)c2)CC1)NCC(=O)Nc1ccc(F)c(F)c1F 3.75%
O=C(CN1CCCCC1)NCC(=O)Nc1ccc(F)c(F)c1F -2.94%
CC(C(=O)Nc1ccc(F)c(F)c1F)N1CCCCCC1 (stereo not given) 9.76%
COc1ccc(N(CC(C)C)S(=O)(=O)c2nnc(NC(=O)CC(C)C)s2)cc1 2.69%
CC(=O)Nc1cc(-c2ccccc2)nn1Cc1ccc(Cl)cc1 -1.04%
[O-]/[N+](=N\Nc1ccc(Cl)cc1)c1ccccc1 9.79%
CN1/C(=C/c2cc[n+](C)c3ccccc23)C=Cc2ccccc21 31.4%
CN1C=C/C(=C\c2cc[n+](C)c3ccccc23)c2ccccc21 -0.62%
CN(C)c1ccc(C=Cc2ccnc3c(O)cccc23)cc1 8.47%
CC[n+]1ccccc1/C=C/c1ccc(N(C)C)cc1 10.2%
CC[n+]1cc(C)ccc1/C=C/c1ccc(N(C)C)cc1 7.19%
CN(C)c1ccc(/C=C/c2cc[n+](C)cc2)cc1 22.9%
Fc1ccc(C2CC(c3ccco3)n3ncnc3N2)cc1 (stereo not given) -3.61%
Cc1cc(C(=O)Nc2sccc2C(N)=O)c(C)o1 2.82%
CCc1ccc2oc(C(=O)Nc3cccnc3)c(C)c2c1 3.43%
COc1ccc(NC(=O)NC(C)c2ccccc2)cc1 (stereo not given) 7.88%
CN1CCN(c2nc3ccccn3c(=O)c2/C=C(\C#N)S(=O)(=O)c2ccccc2)CC1 10.8%
O=C(CCN1C(=O)C2C3CC(C(Br)C3Br)C2C1=O)OCC(=O)c1ccccc1 (stereo not given) 7.46%
O=C(CNS(=O)(=O)c1ccc(Cl)cc1)NC1CCCCC1 -0.07%
Cc1cc(C(=O)NCc2ccc(F)cc2)n(-c2ccccc2)n1 12.3%
COc1ccc(CN2CCN(CCCc3ccccc3)C(CCO)C2)c(OC)c1 (stereo not given) 3.22%
COc1cccc(N2CCN(Cc3ncc(-c4ccccc4)o3)CC2)c1 7.37%
Cc1cc(=O)[nH]c(N/N=C/c2c[nH]c3ccccc23)n1 22.9%
Cc1cc(N/N=C/c2c[nH]c3ccccc23)c2ccccc2n1 -1.16%
COc1ccc(/C=N/Nc2nc3ccccc3[nH]2)c(OC)c1OC 12.8%
Fc1c(F)c(F)c(N/N=C/c2c[nH]c3ccccc23)c(F)c1F 3.69%
CC(C)n1c(/N=C/c2c[nH]c3ccccc23)nc2ccccc21 1.11%
Cc1ccccc1/C=N/Nc1nc2ccccc2[nH]1 18.4%
Cc1ccc(/C=N/Nc2nc3ccccc3[nH]2)s1 -6%
Cn1c(/N=C/c2c[nH]c3ccccc23)nc2ccccc21 8.49%
Cc1ccc(-c2nc(C3CCN(S(C)(=O)=O)CC3)no2)cc1 10.6%
O=C1NC(Cc2ccccc2)c2nc3ccc(Cl)cc3c(=O)n2-c2ncccc21 (stereo not given) 7.29%
CC(NS(C)(=O)=O)C(c1cccs1)N1CCN(C)CC1 (stereo not given) 10.3%
CCOC(=O)N1CCN(CC(O)COc2ccc(C(C)C)c(C)c2)CC1 (stereo not given) 5.78%
COCC1CCCCN1C(=O)c1ccc(OC2CCN(CCc3ccccc3)CC2)cc1 (stereo not given) 10.2%
COC(=O)c1cc(S(=O)(=O)N2CCC(c3cc(OC)ccc3OC)C2)c[nH]1 (stereo not given) 8.61%
Cc1ccc(-c2sc(C)nc2CC(=O)O)cc1 13.9%
O=C(Nc1cccc(-n2cnnn2)c1)c1cc(Cl)nc(Cl)c1 9.64%
COc1ccccc1/C=C/C(=O)OCc1nc2ccccc2c(=O)[nH]1 7.19%
CC(C)(Oc1ccc(Cl)cc1)C(=O)NC1CC1 7.55%
CCC(C)c1ccc(OCC(=O)Nc2ccc3c(c2)C(=O)NC3=O)cc1 (stereo not given) 5.62%
c1ccc(-c2ccccc2OCCCCN2CCCCC2)cc1 29.3%
C=CCNC(=S)N/N=C(\C)c1ccc(-n2ccnc2)cc1 -11.5%
CN(CC(=O)Nc1ccc(Cl)c(Cl)c1)C1CCCCC1 23.1%
O=C(CN1CCOCC1)Nc1ccc2c(c1)OC(F)(F)O2 1.95%
CN(CC(=O)Nc1ccc(Cl)cc1)C1CCCCC1 9.37%
COc1ccc(NC(=O)CN(C)C2CCCCC2)cc1Cl 12.2%
CC1CCCCN1CC(=O)Nc1ccc2c(c1)OC(F)(F)O2 (stereo not given) -6.38%
CN(CC(=O)Nc1ccc(S(N)(=O)=O)cc1)C1CCCCC1 1.98%
c1ccc(Cc2nc3ccccc3o2)cc1 8.84%
CCN(c1ccccc1)S(=O)(=O)c1ccc(C(=O)Nc2cccc(NC(C)=O)c2)cc1 5.09%
COc1ccc(/C=C2\SC(=S)N(CCC(=O)Nc3ccc(C(=O)O)cc3)C2=O)cc1OC 0.85%
O=C(CC(=O)Nc1ccc(F)cc1)Nc1ccc(F)cc1 5.61%
O=C(COC(=O)c1ccc(O)cc1)Nc1ccccc1 10.2%
NC(=Nc1ccccc1)Nc1ccccc1 7.17%
CC(=O)Nc1ccc(N=Nc2ccccc2)cc1 0.87%
CC(=Nc1ccccc1)Nc1ccccc1 5.11%
CC(=O)Nc1ccc(N=NN2CCOCC2)cc1 4.54%
COCC(=O)Nc1ccc(F)cc1 -1.69%
O=C(Cc1ccccc1)Nc1ccc(C(=O)Nc2ccc(O)cc2)cc1 24.4%
CCC(Oc1ccccc1)C(=O)Nc1ccccc1N1CCCC1 (stereo not given) 7.77%
CNC(=O)c1oc(-c2ccccc2)nc1C 10.8%
O=C(COC(=O)C1CC(=O)N(c2ccc3c(c2)OCCO3)C1)Nc1ccc2c(c1)CCC2 (stereo not given) 8.9%
O=C1CC(NS(=O)(=O)c2cccnc2)CN1c1cccc(F)c1 (stereo not given) 6.2%
COC(=O)C(C(=O)N1CCN(C)CC1)C1CCCCCC1 (stereo not given) -1.36%
Cc1ccc(NC(=O)c2cc(S(=O)(=O)N3CCOCC3)ccc2Cl)cc1S(=O)(=O)N1CCOCC1 9.95%
Cc1ccc(Nc2nc3ccccc3n3cnnc23)c(Cl)c1 5.8%
CCN(CC)C(=O)Cn1cc(C(=O)C(=O)NCCc2c[nH]c3ccccc23)c2ccccc21 7.03%
CCN(CC)CCN(C(=O)c1cc2ccccc2cc1OC)c1nc2ccc(F)cc2s1 6.61%
COc1ccc(CN2CCCCCC2)cc1 18.2%
COc1cc(CN2CCN(C(O)(c3ccccc3)c3ccccc3)CC2)cc(OC)c1OC 27.9%
COc1cc(OC)c(OC)cc1CN1CCN(Cc2ccc(C(F)(F)F)cc2)CC1 24.6%
FC(F)(F)c1ccc(CN2CCCCCC2)cc1 16.1%
O=C(O)CC1(CC(=O)NCc2cc(F)cc3c2OCOC3)CCCCC1 5.25%
CN(CCc1cn[nH]c1)C(=O)CC1C(=O)NCCN1Cc1ccccc1C(F)(F)F (stereo not given) -8.64%
Cc1ccc(C(=O)NC(=O)CSc2ncccc2C(=O)O)cc1 1.2%
Cc1ccc(S(=O)(=O)NN2C(=O)c3ccccc3NC2(C)C)cc1 6.9%
CC[C@H](C)[C@H](NC(N)=O)C(=O)Nc1ccc2c(c1)OCO2 3.75%
N#Cc1ccccc1S(=O)(=O)N1CCC(C(=O)Nc2cccc(C(=O)NC3CC3)c2)CC1 -0.25%
CCOC(=O)c1cc(CC)sc1/N=C/c1c(O)ccc2ccccc12 8.65%
CCOC(=O)c1c(/N=C/c2ccc(C)cc2O)sc2c1CCC2 5.81%
CCOC(=O)c1c(/N=C/c2ccc(OC)cc2O)sc2c1CCN(C)C2 17%
Cc1cc(C(=O)O)ccc1N=Cc1c(O)ccc2ccccc12 3.39%
N#Cc1ccc(OCC(=O)N2CCN(C(=O)c3ccco3)CC2)cc1 3.79%
Cc1cc(COc2ccccc2OCc2cc(C)no2)on1 9.58%
CCOC(=O)c1c(NC(C)=O)sc2c(OC)c(Br)ccc12 -9.05%
CCOC(=O)c1c(NC(C)=O)sc2c(O)c(Br)ccc12 4.12%
CCOC(=O)c1c(N)sc(N)c1C(=O)OCC 7.17%
CCOC(=O)c1c(N)sc2c(OCC)c(Br)ccc12 5.92%
